Measurements from publication PMC4336329 (PLoS ONE, 2015).
In all, about 310,000 compounds went through this assay and about 14,000 (4.5%) showed an effect of 50% or more. Effects have a minus sign here. The sample as a whole holds a higher share of strong results than the screen did.

These compounds were tested against human ether-à-go-go-related gene (hERG) potassium channel (human, UniProt Q12809) (assay: primary screen, population patch clamp on CHO cells stably expressing hERG; higher = less effect of the substance).
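Further: peak tail current of the secondary pulse compared with the same well before compound.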

human ether-à-go-go-related gene (hERG) potassium channel, sequence (Q12809 whole entry, looked up): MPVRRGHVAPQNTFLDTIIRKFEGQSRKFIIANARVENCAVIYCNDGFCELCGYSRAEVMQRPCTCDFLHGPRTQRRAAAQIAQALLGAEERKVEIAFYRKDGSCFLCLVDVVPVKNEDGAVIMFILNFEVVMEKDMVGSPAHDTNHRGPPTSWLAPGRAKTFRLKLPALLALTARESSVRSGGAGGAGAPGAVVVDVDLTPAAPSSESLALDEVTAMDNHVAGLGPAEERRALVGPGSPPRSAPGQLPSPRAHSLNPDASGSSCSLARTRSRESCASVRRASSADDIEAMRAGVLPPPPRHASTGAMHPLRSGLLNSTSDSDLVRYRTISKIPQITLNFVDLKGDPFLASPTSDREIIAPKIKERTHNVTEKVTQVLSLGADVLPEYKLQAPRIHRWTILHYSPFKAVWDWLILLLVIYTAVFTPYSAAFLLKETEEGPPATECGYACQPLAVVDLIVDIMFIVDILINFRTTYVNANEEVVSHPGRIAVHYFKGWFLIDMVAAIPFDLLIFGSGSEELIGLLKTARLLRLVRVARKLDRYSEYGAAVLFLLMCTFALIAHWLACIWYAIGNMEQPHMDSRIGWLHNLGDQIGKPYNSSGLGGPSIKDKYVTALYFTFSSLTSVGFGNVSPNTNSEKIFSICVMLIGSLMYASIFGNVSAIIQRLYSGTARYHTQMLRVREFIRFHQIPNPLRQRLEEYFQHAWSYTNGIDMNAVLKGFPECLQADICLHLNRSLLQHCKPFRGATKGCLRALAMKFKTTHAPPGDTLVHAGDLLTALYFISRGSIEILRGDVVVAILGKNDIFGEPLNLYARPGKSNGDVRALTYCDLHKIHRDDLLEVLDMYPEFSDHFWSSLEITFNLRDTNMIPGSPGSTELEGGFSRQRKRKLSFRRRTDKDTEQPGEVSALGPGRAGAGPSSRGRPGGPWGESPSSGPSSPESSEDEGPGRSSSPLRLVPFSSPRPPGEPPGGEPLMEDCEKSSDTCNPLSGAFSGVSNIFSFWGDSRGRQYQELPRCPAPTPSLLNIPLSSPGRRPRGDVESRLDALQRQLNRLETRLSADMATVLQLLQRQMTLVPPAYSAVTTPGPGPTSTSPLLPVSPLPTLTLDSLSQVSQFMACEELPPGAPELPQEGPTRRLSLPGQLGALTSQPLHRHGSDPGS

Row | Compound | hERG current change (%, negative = inhibition) at 10uM [%]
1 | Cn1c(SCC(=O)Nc2ncc(C(F)(F)F)cc2Cl)nnc1-c1ccc(Cl)cc1 | -30.8
2 | C/C(=N\NC(=O)c1cccc(S(=O)(=O)N2CCOCC2)c1)c1ccc(C#N)cc1 | -52.6
3 | COc1nnc(-c2ccc(N3CCOCC3)c(NC(=O)c3ccco3)c2)c2ccccc12 | -70
4 | COc1ccc(CC2(CO)CCN(S(=O)(=O)N(C)C)CC2)cc1 | 9.82
5 | COc1ccc(C)cc1N(CC(=O)O)S(=O)(=O)c1ccc(C)cc1 | 17.1
6 | Nc1nc(SCc2nc3scc(-c4cccs4)c3c(=O)[nH]2)n[nH]1 | 18.9
7 | COc1ccc2c3n(nc2c1)CCN=C3c1ccc(C)cc1 | -14.3
8 | COCCCn1c(C)csc1=Nc1cccnc1 | 4.68
9 | COc1ccc(S(=O)(=O)O/N=C2\CCSc3ccc(C)cc32)cc1 | 3.61
10 | CCc1noc(C)c1C(=O)Nc1cc(S(=O)(=O)N2CCOCC2)ccc1OC(C)C | -45.1
11 | CCOCCCn1c(=NC(=O)c2cccs2)c(C#N)cc2c(=O)n3ccccc3nc21 | -76.9
12 | COc1ccc(-c2cc(C(=O)N3CC(C)CC(C)C3)c3ccccc3n2)cc1 (centres unmarked) | 5.7
13 | CCn1c(/C=C/c2cc[n+](C)cc2)nc2ccccc21.[I-] | 15
14 | CN1CCc2c(sc3nc(NN)n(-c4ccc(Cl)cc4)c(=O)c23)C1 | 14.6
15 | CCn1cc(CN2CCC(n3nccc3NC(=O)C3CCCC3)CC2)c(C)n1 | -12.4
16 | CC1(c2ccccc2)NC(=O)N(CC(=O)Nc2nnc(C3CC3)s2)C1=O (centres unmarked) | 12.1
17 | Cc1ccc(Cn2c(CN3CCN(C(=O)c4ccco4)CC3)nc3c2c(=O)n(C)c(=O)n3C)cc1 | -54.2
18 | O=C(NCCCn1ccnc1)c1ccc(Cl)cc1 | -2.72
19 | CCOc1cc(/C=N/n2cnnc2)ccc1OS(=O)(=O)c1ccc(C)cc1 | -50.5
20 | Cc1ccc(-c2csc(N(CCCN3CCOCC3)C(=O)c3ccco3)n2)cc1.Cl | -19.1
21 | COc1ccc(C)cc1-n1nnnc1SCC1CCCCO1 (centres unmarked) | -14.8

Row | Compound | hERG current change (%, negative = inhibition) at 10uM [%]
22 | CCN(C(=O)COC(=O)c1cc([N+](=O)[O-])ccc1N1CCOCC1)c1ccccc1 | -34.3
23 | O=C(CCN1CCOCC1)NCC(=O)Nc1ccc(Br)cc1C(=O)c1ccccc1 | -49.5
24 | O=C(Cc1ccccc1F)Nc1ccc(SC(F)F)cc1 | 14
25 | O=C(Nc1cccc(O)c1)c1noc2c1CCCCC2 | -8.56
26 | CCc1ccc(NC(=O)NCCCN2CCCC2=O)cc1 | 0.255
27 | COc1cccc(-n2nc(C(=O)N3CCN(Cc4ccccc4)CC3)c3ccccc3c2=O)c1 | -50.3
28 | CCN(CC(=O)Nc1c(F)cccc1F)C(=O)C1CCN(c2ncnc3sc(C)c(C)c23)CC1 | -57.8
29 | COc1cccc(NC(=O)COC(=O)CC(NC(N)=O)c2ccc(Cl)cc2)c1 (centres unmarked) | -2.18
30 | O=C(c1ccccc1F)N1CCN(c2ccc([N+](=O)[O-])c3cccnc23)CC1 | -65.5
31 | Fc1ccc(-c2nc3c(-c4ccccc4)cnn3cc2CCN2CCOCC2)cc1 | -15.2
32 | COC(=O)[C@@H]1[C@H]2C[C@H]3c4[nH]c5ccccc5c4CCN3C[C@@H]2CC[C@@H]1O.Cl | -22
33 | CCc1ccc(NC(=S)N2CCNC(=O)C2CC(=O)OC)cc1 (centres unmarked) | 7.17
34 | CCOCCCN(C(=O)c1snc(C(N)=O)c1N)C(C(=O)NC1CCCC1)c1ccc(OC)cc1 (centres unmarked) | -60.5
35 | CCOC(=O)c1ccc(NC(=O)c2sc3nc4n(c(=O)c3c2C)CCC4)cc1 | 8.82
36 | CSc1ccc(/C=N/NC(=O)CN2CCN(Cc3ccccc3Cl)CC2)cc1 | -37.5
37 | Cc1ccc(S(=O)(=O)N2CCN(Cc3ccco3)CC2)c(C)c1 | -35.6
38 | Cc1ccc(-c2nn(-c3ccccc3Cl)cc2C(=O)NCC2CCCO2)cc1 (centres unmarked) | -0.0276
39 | CC(=O)c1ccc(N2CCN(C(=O)c3nn(C)c4c3CS(=O)(=O)c3ccccc3-4)CC2)cc1 | -64.5
40 | COc1ccccc1-c1ccc(=O)n(CC(=O)NC(C)(C)C)n1 | 14
41 | O=C(N/N=C/c1coc2ccccc2c1=O)c1cccc([N+](=O)[O-])c1 | 26.8
42 | Cc1nnc(SCc2ccc(Cl)cc2)n1CC1CCCO1 (centres unmarked) | -3.26

Row | Compound | hERG current change (%, negative = inhibition) at 10uM [%]
43 | CCC1CCCCN1C(=O)CSc1nnc(CNC(=O)COc2ccc(Cl)cc2)o1 (centres unmarked) | -32.5
44 | Cc1ccc(C(=O)Nc2ccccc2N2CCN(C(=O)C(C)C)CC2)cc1 | -19.1
45 | CCOC(=O)C1CCN(C(=O)c2cn(C)c(=O)c3cc(OC)c(OC)cc23)CC1 | -11.3
46 | Cc1ccc2nc(Nc3ccc(C)c(C)c3)c3nncn3c2c1 | 14.5
47 | Cc1ccc2[nH]c(=O)c(CN(Cc3ccco3)C(=O)CN3CCCC(C)C3)cc2c1 (centres unmarked) | -57
48 | Cc1cc(C(=O)NC2CC2)c2ccccc2n1 | 19.9
49 | Cc1c(CN2CCCC(C(=O)c3cccc(Cl)c3)C2)c(=O)n(-c2ccccc2)n1C (centres unmarked) | -24
50 | C=CCn1c(SCC(=O)NC2CCCC2)nc2sc(C)cc2c1=O | -5.84
51 | O=C(NCCc1cccc(Cl)c1)c1cc([N+](=O)[O-])ccc1Cl | -51
52 | CC(=O)c1cnc(Nc2nc(C)c3ccccc3n2)nc1C | 17.3
53 | CCOc1ccccc1NC(=O)COC(=O)c1ccccc1SCC(=O)N1CCCC1 | 1.65
54 | Clc1ccc(C(c2nnnn2CCc2ccccc2)N2CCSCC2)cc1 (centres unmarked) | 0.814
55 | CC(C)(Oc1ccc(Cl)cc1)C(=O)NCC(c1cccs1)N1CCOCC1 (centres unmarked) | -5.84
56 | CC(=O)N1CCN(CC(C)(C)NS(=O)(=O)c2ccc(C)cc2)CC1 | 7.76
57 | O=C(NNS(=O)(=O)c1ccc(CCCl)cc1)C(O)(c1ccccc1)c1ccccc1 | -55.9
58 | CC1Cc2cc(/C(O)=C3\C(=O)C(=O)N(CCN(C)C)C3c3ccccc3F)ccc2O1 (centres unmarked) | 2.94
59 | CCC(CC)c1nnc(NC(=O)CCc2ccc(OC)cc2)s1 | 13.1
60 | CN(C)CCCN(C(=O)CCc1ccccc1)c1nc2ccc(F)cc2s1.Cl | -70.1
61 | COc1ccc(NC(=S)NC(=O)/C=C/c2ccco2)cc1 | -4.31
62 | COC(=O)c1cn(NC(=O)Cc2cccc(OC)c2)c(=O)c2ccccc12 | 12
63 | Clc1ccc2c(c1)C(C1=NCCN1)c1ccccc1CS2.O=C(O)/C=C\C(=O)O (centres unmarked) | -8.02

Row | Compound | hERG current change (%, negative = inhibition) at 10uM [%]
64 | CC1CCN(S(=O)(=O)c2ccc(NC(=O)CN3CCN(C)CC3)cc2)CC1 | -16
65 | Cc1ccc2c(c1)C1CN(C)CCC1N2Sc1ccccc1[N+](=O)[O-] (centres unmarked) | -62.8
66 | COc1ccc(C(=O)c2c3ccccc3[n+]([O-])n2CCC(N)=O)cc1 | 13.1
67 | CCCCCn1nc(C)c(/C=N/NC(=O)c2ccoc2C)c1C | -43.8
68 | COc1ccc(-c2nnc(SCc3nnc(-c4ccccc4)o3)n2-c2ccccc2)cc1 | -9.78
69 | CN(C)CCCNC(=O)c1cc(C(=O)c2ccccc2F)c[nH]1 | 1.23
70 | N#Cc1cccc(NC(=O)COc2ccc(-n3ccnc3)cc2)c1 | -67.5
71 | NC(=O)c1ccc(Cn2c(C(=O)c3ccc(Cl)cc3)c3ccccc3[n+]2[O-])cc1 | -9.74
72 | Cl.Nc1nonc1C(=O)NCCNCc1ccccc1OCc1ccc(F)cc1 | -65.9
73 | COc1ccc(/C=N\N=C(N)N)cc1.O=[N+]([O-])O | -1.01
74 | CCO[C@@H]1OC(C(=O)O)=C[C@H](c2cn(C(C)=O)c3ccccc23)[C@H]1CCCO | 13.7
75 | CCOc1cc(-c2nc3c(C)cccn3c2NCC2CCCO2)ccc1O.CNC.Cl (centres unmarked) | -43.9
76 | O=C(CSc1nnc(-c2ccccc2)o1)N1CCOCC1 | 6.37
77 | O=C(CSc1nnc(-c2ccco2)o1)Nc1c(F)cccc1F | -1.95
78 | CCc1ccc(-c2cc(C(=O)NCCCn3ccnc3)c3ccccc3n2)s1 | -73.6
79 | COc1ccc(Cl)cc1NC(=O)CN(C)Cc1ccc(OC)c(OC)c1 | -9.72
80 | Cc1cc2c(c(=O)o1)C(c1cccs1)C(C#N)=C(N)O2 (centres unmarked) | 4
81 | Cc1ccc(Nc2nc(C(=O)NCc3ccco3)cs2)cc1 | -13.5
82 | COc1cc(CNc2nc(C)c([N+](=O)[O-])c(C)c2C#N)cc(OC)c1 | 10.8
83 | NC(=O)c1noc(C(=O)N(CC(=O)NC2CCCC2)Cc2ccc3c(c2)OCO3)c1N | -7.94
